Assay results reported in PubChem BioAssay (EPA / NIEHS).
Active and inactive are the calls of the source. The calls were made as follows: active = hit-call score of the fitted dose curve at least 0.9, where 1 is the maximum; inactive = score below 0.9.

Legend:
[1] = BSK_4H_SRB: Viability Assessment in the BioMAP Diversity Plus: 4H Assay (AID 2283027); details: primary human endothelial cells (HUVEC);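 also: cells exposed to compound for 24 h before staining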;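 as to AC50: curves fitted both ways versus DMSO so AC50 may be loss or gain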
Method in brief: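 Human umbilical vein endothelial cells were dosed with chemical and, after 24 h, fixed with 10% TCA, stained with 0.1% sulforhodamine B, and read at 560 nm to give total protein as a cytotoxicity measure. Bidirectional fitting relative to DMSO control.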

[2] = BSK_BE3C_SRB: Viability Assessment in the BioMAP Diversity Plus: BE3C Assay (AID 2283028); details: primary human bronchial epithelial cells
Method in brief: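 Overt cytotoxicity was assessed as total protein in confluent human primary bronchial epithelial cultures 24 h after chemical addition, using 0.1% sulforhodamine B staining read at 560 nm.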

[3] = read-out: Thrombomodulin, THBD (gene 7056); test: BSK_3C_Thrombomodulin: BioMAP Diversity Plus: 3C Assay for Thrombomodulin Biomarker Activity (AID 2283029); details: primary human endothelial cells (HUVEC); actives raise or lower the signal
Method in brief: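 Thrombomodulin ELISA, human primary HUVEC, 24 h post-dose; data fitted in both directions relative to DMSO.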

[4] = read-out: Urokinase-type plasminogen activator receptor (uPAR), PLAUR (gene 5329); test: BSK_4H_uPAR: BioMAP Diversity Plus: 4H Assay for Urokinase-type plasminogen activator receptor (uPAR) Biomarker Activity (AID 2283030); details: primary human endothelial cells (HUVEC); actives raise or lower the signal
Method in brief: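 Chemicals are dosed onto human vascular endothelial primary cells (umbilical vein). After 24 h, uPAR is read by ELISA. Gain or loss of signal is fitted relative to DMSO.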

[5] = read-out: Vascular endothelial growth factor receptor 2 (Homo sapiens) (UniProt P35968); test: BSK_4H_VEGFRII: BioMAP Diversity Plus: 4H Assay for Vascular endothelial growth factor receptor 2 (VEGFR2) Biomarker Activity (AID 2283031); details: primary human endothelial cells (HUVEC); actives raise or lower the signal;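 as to AC50: cell-surface VEGFR2 protein level quantified by ELISA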
Method in brief: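 VEGFRII levels on human vascular endothelial primary cells were determined by ELISA at 24 hours post-dosing, with gain- or loss-of-signal fitted against DMSO controls.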

[6] = read-out: Human Leukocyte Antigen - DR isotype (HLADR), HLA-DRA (gene 3122); test: BSK_BE3C_HLADR: BioMAP Diversity Plus: BE3C Assay for Human Leukocyte Antigen - DR isotype (HLADR) Biomarker Activity (AID 2283032); details: primary human bronchial epithelial cells; actives raise or lower the signal
Method in brief: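 Signal came from an ELISA for HLA-DR in human bronchial epithelial primary cells harvested 24 h after treatment; gain- and loss-of-signal fitting used DMSO controls as reference.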

[7] = read-out: Vascular cell adhesion molecule 1 (VCAM1), VCAM1 (gene 7412); test: BSK_4H_VCAM1: BioMAP Diversity Plus: 4H Assay for Vascular cell adhesion molecule 1 (VCAM1) Biomarker Activity (AID 2283033); details: primary human endothelial cells (HUVEC); actives raise or lower the signal
Method in brief: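 Endpoint derived from bidirectional fitting against DMSO controls of VCAM-1 ELISA signal in umbilical vein endothelial cells sampled at 24 h following treatment.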

[8] = read-out: Interferon-gamma inducible Protein 10 (IP10), CXCL10 (gene 3627); test: BSK_BE3C_IP10: BioMAP Diversity Plus: BE3C Assay for Interferon-gamma inducible Protein 10 (IP10) Biomarker Activity (AID 2283034); details: primary human bronchial epithelial cells; actives raise or lower the signal
Method in brief: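 Using primary human bronchial epithelial cultures, the assay captures IP-10 by ELISA one day (24 h) after exposure. Parallel SRB staining of total protein flags overt cytotoxicity. Fits run bidirectionally relative to DMSO.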

[9] = read-out: Monokine induced gamma interferon (MIG), CXCL9 (gene 4283); test: BSK_BE3C_MIG: BioMAP Diversity Plus: BE3C Assay for Monokine induced gamma interferon (MIG) Biomarker Activity (AID 2283035); details: primary human bronchial epithelial cells; actives raise or lower the signal;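 also: MIG protein measured by ELISA in BE3C cultures after 24 h of dosing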
Method in brief: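 ELISA read-out of MIG in human lung bronchial epithelial primary cultures, 24 h post-dosing. Bidirectional curve fit vs DMSO baseline.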

[10] = read-out: Plasminogen activator inhibitor-1 (PAI1), SERPINE1 (gene 5054); test: BSK_BE3C_PAI1: BioMAP Diversity Plus: BE3C Assay for Plasminogen activator inhibitor-1 (PAI1) Biomarker Activity (AID 2283037); details: primary human bronchial epithelial cells; actives raise or lower the signal
Method in brief: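 PAI-1 biomarker levels in treated human bronchial epithelial cells are determined by ELISA at 24 h. Both increases and decreases relative to DMSO are fitted.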

[11] = read-out: urokinase plasminogen activator (uPA), PLAU (gene 5328); test: BSK_BE3C_uPA: BioMAP Diversity Plus: BE3C Assay for urokinase plasminogen activator (uPA) Biomarker Activity (AID 2283038); details: primary human bronchial epithelial cells; actives raise or lower the signal;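 also: uPA protein level quantified by ELISA in cell cultures; uPA read one day after compound addition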
Method in brief: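 Measured by ELISA: uPA from human primary bronchial epithelial cells 24 h after chemical treatment. Values derive from bidirectional curve fitting with DMSO serving as negative control. Total protein by SRB staining in parallel wells flagged overt cytotoxicity.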

[12] = read-out: Urokinase-type plasminogen activator receptor (uPAR), PLAUR (gene 5329); test: BSK_BE3C_uPAR: BioMAP Diversity Plus: BE3C Assay for Urokinase-type plasminogen activator receptor (uPAR) Biomarker Activity (AID 2283039); details: primary human bronchial epithelial cells; actives raise or lower the signal
Method in brief: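 A uPAR ELISA serves as the readout, taken 24 h after treating primary human bronchial epithelial cells. Responses in either direction are fitted against DMSO, which defines baseline activity.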

[13] = read-out: Interleukin-6 (IL6), IL6 (gene 3569); test: BSK_CASM3C_IL6: BioMAP Diversity Plus: CASM3C Assay for Interleukin-6 (IL6) Biomarker Activity for (AID 2283040); details: primary human coronary artery smooth muscle cells; actives raise or lower the signal
[14] = read-out: Tissue plasminogen activator (tPA), PLAT (gene 5327); test: BSK_BE3C_tPA: BioMAP Diversity Plus: BE3C Assay for Tissue plasminogen activator (tPA) Biomarker Activity (AID 2283041); details: primary human bronchial epithelial cells; actives raise or lower the signal;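 also: tPA level quantified by ELISA one day after compound addition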
Method in brief: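 Bidirectional curve fitting relative to DMSO defined activity, with tPA detected by ELISA in chemically treated human bronchial epithelial primary cells at 24 hours.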

[15] = read-out: Interleukin-8 (IL8), CXCL8 (gene 3576); test: BSK_CASM3C_IL8: BioMAP Diversity Plus: CASM3C Assay for Interleukin-8 (IL8) Biomarker Activity (AID 2283042); details: primary human coronary artery smooth muscle cells; actives raise or lower the signal;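 also: IL-8 protein level quantified by ELISA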
[16] = read-out: Human Leukocyte Antigen - DR isotype (HLADR), HLA-DRA (gene 3122); test: BSK_CASM3C_HLADR: BioMAP Diversity Plus: CASM3C Assay for Human Leukocyte Antigen - DR isotype (HLADR) Biomarker Activity (AID 2283043); details: primary human coronary artery smooth muscle cells; actives raise or lower the signal;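 also: cell-surface HLA-DR protein level quantified by ELISA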
[17] = read-out: Macrophage colony-stimulating factor (MCSF), CSF1 (gene 1435); test: BSK_CASM3C_MCSF: BioMAP Diversity Plus: CASM3C Assay for Macrophage colony-stimulating factor (MCSF) Biomarker Activity (AID 2283044); details: primary human coronary artery smooth muscle cells; actives raise or lower the signal;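 also: M-CSF protein amount quantified by ELISA after 24 h exposure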
[18] = BSK_3C_Vis: BioMAP Diversity Plus: 3C Assay for Morphology Visualization (AID 2283025); details: primary human endothelial cells (HUVEC);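 also: fitted both ways so gain or loss versus DMSO counts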;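 as to AC50: light microscopy image of cell morphology used as background control; cells imaged 24 h after dosing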
Method in brief: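 Endothelial cells from human umbilical vein were treated with test chemicals for 24 h and inspected by light microscopy for changes in cell conformation.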

[19] = read-out: Transforming growth factor beta 1 (TGFb1), TGFB1 (gene 7040); test: BSK_BE3C_TGFb1: BioMAP Diversity Plus: BE3C Assay for Transforming growth factor beta 1 (TGFb1) Biomarker Activity (AID 2283036;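 also: TGF-b1 protein level measured by ELISA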); details: primary human bronchial epithelial cells; actives raise or lower the signal
Method in brief: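 In this human primary bronchial epithelial system, an ELISA quantified TGF-b1 one day after dosing. Endpoint changes in either direction were fitted relative to DMSO.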

Measured: AC50

O=C(Cc1ccccc1)OCCc1ccccc1
inactive: [1] | [2] | [3] | [4] | [5] | [6] | [7] | [8] | [9] | [10] | [11] | [12] | [13] | [14] | [15] | [16] | [17]

CCOP(=O)(OCC)SCCSCC
inactive: [18] | [1] | [2] | [3] | [4] | [5] | [6] | [7] | [8] | [9] | [19] | [10] | [11] | [12] | [13] | [14] | [15] | [16] | [17]

CC(C)(COCC1CO1)COCC1CO1 (stereo unspecified)
inactive: [18] | [1] | [2] | [3] | [4] | [5] | [6] | [7] | [8] | [9] | [19] | [10] | [11] | [12] | [13] | [14] | [15] | [16] | [17]

Cc1ccccc1OP(=O)(Oc1ccccc1)Oc1ccccc1
inactive: [2] | [3] | [8] | [9] | [19] | [10] | [11] | [12] | [13] | [14] | [15] | [16] | [17]
active: [18] 11.6 µM | [1] 20 µM | [4] 32.2 µM | [5] 20 µM | [6] 11.5 µM | [7] 26.1 µM

CCC(C)(C#N)N=NC(C)(C#N)CC (stereo unspecified)
active: [17] 0.016 µM
inactive: [18] | [1] | [2] | [3] | [4] | [5] | [6] | [7] | [8] | [9] | [19] | [10] | [11] | [12] | [13] | [14] | [15] | [16]

Oc1c(Br)cc(Br)cc1Br
inactive: [18] | [3] | [4] | [9] | [19] | [10] | [11] | [13] | [14] | [15] | [16] | [17]
active: [1] 29.5 µM | [5] 27.3 µM | [6] 12.6 µM | [7] 20 µM | [8] 20 µM | [12] 20 µM
